# Results taken from PMC5540273 (PLoS ONE, 2017).
# Columns and labels:
# Details in all cases: concentration: 1 μM,replicates: in singlicate; n = 1
# TNNI3K = system: TNNI3K
# TRKA = system: T1, TRKA
# T1 construct: gene NTRK1
# TRKB = system: TRKB
# TRKC = system: T2, TRKC
# T2 construct: gene NTRK3
# TRPM6 = system: TRPM6
# TSSK1B = system: TSSK1B
# TSSK3 = system: TSSK3
# TTK = system: TTK
# TXK = system: TXK
# [1] = system: TYK2(JH1domain-catalytic)
# [2] = system: TYK2(JH2domain-pseudokinase)
# TYRO3 = system: TYRO3
# ULK1 = system: ULK1
# ULK2 = system: ULK2
# ULK3 = system: ULK3
# VEGFR2 = system: T3, VEGFR2
# T3 construct: gene KDR
# VPS34 = system: T4, VPS34
# T4 construct: gene PIK3C3
# VRK2 = system: VRK2
# WEE1 = system: WEE1
# WEE2 = system: WEE2
# 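Further: KINOMEscan kinase panel screen.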
SMILES,%Inh (TNNI3K),%Inh (TRKA),%Inh (TRKB),%Inh (TRKC),%Inh (TRPM6),%Inh (TSSK1B),%Inh (TSSK3),%Inh (TTK),%Inh (TXK),%Inh [1],%Inh [2],%Inh (TYRO3),%Inh (ULK1),%Inh (ULK2),%Inh (ULK3),%Inh (VEGFR2),%Inh (VPS34),%Inh (VRK2),%Inh (WEE1),%Inh (WEE2)
Cl.Oc1cc(-c2nc(-c3ccccc3)[nH]c2-c2ccncc2)ccc1Cl [SB-386023],14%,19%,6%,12%,23%,0%,0%,29%,42%,0%,0%,58%,7%,25%,25%,20%,14%,0%,0%,11%
CCN(CC)CCOc1ccc(Nc2ncc3cc(-c4c(Cl)cccc4Cl)c(=O)n(C)c3n2)cc1 [SB-601273],100%,100%,43%,92.9%,48%,56%,24%,59%,99.5%,96.7%,25%,100%,92.4%,95.2%,59%,97.6%,44%,46%,99.9%,99.7%
CCn1c(-c2nonc2N)nc2c(C#CC(C)(C)O)nc(OCCN)cc21.Cl.Cl [GSK902056],0%,0%,0%,0%,0%,23%,85%,0%,36%,17%,9%,0%,33%,0%,13%,0%,0%,0%,6%,15%
Cc1n[nH]c2ccc(-c3cc(OC[C@@H](N)Cc4ccccc4)cnc3-c3ccoc3)cc12.O=C(O)C(F)(F)F.O=C(O)C(F)(F)F [GSK507358],0%,0%,0%,15%,0%,0%,6%,0%,0%,7%,19%,0%,0%,8%,22%,0%,0%,33%,35%,15%
Cl.Cl.NC[C@H](Cc1ccc(C(F)(F)F)cc1)NC(=O)c1cc(Br)c(-c2ccnc3[nH]ccc23)s1 [GSK1487252],13%,86%,67%,74%,0%,0%,2%,10%,0%,3%,16%,0%,5%,19%,6%,34%,0%,0%,0%,0%
Cl.Cl.NC[C@H](CC1CCCCC1)NC(=O)c1cc(Br)c(-c2ccnc3[nH]ccc23)s1 [GSK1581427],0%,84%,64%,57%,8%,58%,3%,21%,1%,13%,5%,0%,28%,0%,10%,7%,0%,0%,3%,10%
Cc1cc(C(=O)Nc2ccc(Oc3ccc4nc(NC(=O)C5CC5)cn4n3)cc2)nn1-c1ccccc1,14%,100%,64%,12%,0%,0%,0%,26%,22%,15%,0%,37%,0%,0%,0%,–,0%,0%,15%,7%
Cc1ccc(-n2nc(C(C)(C)C)cc2NC(=O)Nc2ccc(OCCN3CCOCC3)c3ccccc23)cc1 [GW839464],0%,32%,70%,–,0%,10%,0%,31%,13%,0%,0%,37%,0%,0%,0%,37%,21%,0%,0%,14%
O=C(NCCCN1CCOC1=O)c1cnc(NCc2cc(Cl)ccc2Cl)nc1NC1CCCC1,9%,15%,0%,4%,2%,0%,0%,17%,17%,0%,0%,46%,0%,0%,0%,0%,0%,7%,0%,0%
C=CC(=O)Nc1cc2c(Nc3ccc(F)c(Cl)c3)ncnc2cc1OCCCN1CCOCC1 [GW781483],0%,47%,4%,18%,0%,0%,47%,0%,82%,25%,21%,29%,0%,17%,14%,0%,6%,0%,0%,20%
C[C@@H](Oc1cc(-c2cnn(C3CCNCC3)c2)cnc1N)c1c(Cl)ccc(F)c1Cl,88%,99.9%,99.7%,–,21%,0%,0%,0%,41%,84%,43%,–,67%,53%,32%,22%,0%,11%,0%,0%
Cc1occc1-c1nc(N)c(OC[C@@H](N)Cc2c[nH]c3ccccc23)cc1-c1cc2c(C)n[nH]c2cn1 [GSK1660450],20%,3%,0%,0%,22%,20%,5%,32%,43%,3%,0%,0%,33%,22%,11%,0%,18%,90.1%,0%,15%
CN(C)CC(O)COc1ccc(Nc2nccc(-c3cnn4nc(N5CCOCC5)ccc34)n2)cc1 (stereo not drawn) [GW767488],0%,81%,31%,45%,33%,5%,65%,57%,3%,66%,97.3%,10%,98.8%,96.3%,61%,20%,95.4%,0%,8%,0%
CC(C)Nc1cc(-c2ccc3c(N)n[nH]c3c2)nc(N)n1 [GSK2221681],0%,0%,0%,0%,13%,1%,58%,24%,0%,0%,8%,0%,76%,22%,9%,4%,0%,0%,8%,0%
